Laboratory results reported in PubChem BioAssay.
“And” between values parts separate entries of the source, which are not always exact repeats. Equal entries are not always repeated. Records with an inconclusive call do not appear. The source holds several records for some structures; these can differ, active in one and inactive in another. The source made the active and inactive calls. Unless noted, the limit is not given here; nearly all actives have AC50 up to about 26 µM.

Legend:
[1] = viability loss in pontine glioma line – cell-based, SU-DIPG-XXV, MIPE5.0, CellTiter-Glo, qHTS, dose response (AID 1347065); settings: CellTiter-Glo ATP luminescence;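 also: cells exposed to compound for 48 hours before ATP readout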
[2] = SU-DIPG-VI glioma cell viability, MIPE4.0 library, CellTiter-Glo luminescence, qHTS (AID 1347066; cut-off not given, nearly all actives have AC50 up to about 30 µM;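 also: cells exposed to compound for 48 hours before readout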); settings: CellTiter-Glo ATP luminescence
[3] = JHH-DIPG-1 glioma cell viability, MIPE5.0 library, CellTiter-Glo luminescence, qHTS (AID 1347067); settings: JHH-DIPG-1 glioma viability, CellTiter-Glo ATP luminescence;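 also: cells exposed to compound for 48 hours before readout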
[4] = SU-DIPG-XXV glioma cell viability, MIPE5.0 library, qHTS (AID 1347068; cut-off not given, nearly all actives have IC50 up to about 30 µM;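 as to IC50: cells exposed to compound for 48 hours before viability readout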)
[5] = phospholipid biosynthesis inhibitors in animal cells, primary screen, cell-based, LOPAC library, screen 4 (AID 1347384; call rule not given here); settings: phospholipid biosynthesis inhibition screen, at 10 µM
[6] = survival rescue of mitochondrial mutant cells in low glucose, primary screen, MELAS cybrids, Rieske KO mouse fibroblasts, CellTiter-Glo (AID 1508586;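 active = mean z-score across replicates of 1.96 or higher in either the MELAS or the Rieske mutant cell line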;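 also: z relative to plate mean and SD of compound and empty wells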)
[7] = biological target: NAD(+) hydrolase SARM1 (Homo sapiens) (UniProt Q6SZW1); experiment: SARM1 TIR NADase inhibitors, cell lysate, NAD-Glo luminescence (AID 1508614;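 active = compound whose remaining NAD level is above about 45 nM, limit read from the data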;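 also: higher remaining NAD means stronger inhibition of SARM1 NADase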); settings: SAM-TIR HEK293T lysate NADase, at 1 µM, stronger effect = higher value
Sequence of NAD(+) hydrolase SARM1 (Homo sapiens) (Q6SZW1 whole entry, looked up, the tested form may be a part): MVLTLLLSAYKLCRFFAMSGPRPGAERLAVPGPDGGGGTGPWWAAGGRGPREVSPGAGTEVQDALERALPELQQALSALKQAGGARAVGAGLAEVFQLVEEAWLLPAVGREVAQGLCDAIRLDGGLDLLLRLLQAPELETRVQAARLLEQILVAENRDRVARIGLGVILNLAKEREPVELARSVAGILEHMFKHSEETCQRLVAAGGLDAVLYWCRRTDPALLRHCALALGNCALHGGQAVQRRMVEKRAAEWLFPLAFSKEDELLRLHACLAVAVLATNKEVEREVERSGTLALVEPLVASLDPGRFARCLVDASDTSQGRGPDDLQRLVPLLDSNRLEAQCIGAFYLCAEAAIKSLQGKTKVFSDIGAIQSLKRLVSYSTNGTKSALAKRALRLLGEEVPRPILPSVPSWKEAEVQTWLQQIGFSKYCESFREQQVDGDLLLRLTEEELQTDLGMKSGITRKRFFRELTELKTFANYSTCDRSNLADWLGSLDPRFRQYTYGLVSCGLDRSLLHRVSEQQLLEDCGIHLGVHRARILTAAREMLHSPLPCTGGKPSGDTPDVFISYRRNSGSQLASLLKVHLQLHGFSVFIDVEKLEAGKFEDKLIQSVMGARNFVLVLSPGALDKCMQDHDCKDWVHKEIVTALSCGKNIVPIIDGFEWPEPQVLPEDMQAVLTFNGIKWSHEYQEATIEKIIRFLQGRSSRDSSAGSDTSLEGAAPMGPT

[8] = biological target: Mitogen-activated protein kinase 7 (Homo sapiens) (UniProt Q13164); experiment: ERK5 transactivation activators in reporter cells, primary screen, cell-based, HTS (AID 1508626;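 active = luciferase signal above three times the same-plate solvent-only control wells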;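 also: luciferase driven by Gal4-ERK5 fusion binding five Gal4 sites before minimal TATA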); settings: HeLa Gal4-ERK5 transactivation, 18 h, at 5 µM, stronger effect = higher value
Sequence of Mitogen-activated protein kinase 7 (Homo sapiens) (Q13164 whole entry, looked up, the tested form may be a part): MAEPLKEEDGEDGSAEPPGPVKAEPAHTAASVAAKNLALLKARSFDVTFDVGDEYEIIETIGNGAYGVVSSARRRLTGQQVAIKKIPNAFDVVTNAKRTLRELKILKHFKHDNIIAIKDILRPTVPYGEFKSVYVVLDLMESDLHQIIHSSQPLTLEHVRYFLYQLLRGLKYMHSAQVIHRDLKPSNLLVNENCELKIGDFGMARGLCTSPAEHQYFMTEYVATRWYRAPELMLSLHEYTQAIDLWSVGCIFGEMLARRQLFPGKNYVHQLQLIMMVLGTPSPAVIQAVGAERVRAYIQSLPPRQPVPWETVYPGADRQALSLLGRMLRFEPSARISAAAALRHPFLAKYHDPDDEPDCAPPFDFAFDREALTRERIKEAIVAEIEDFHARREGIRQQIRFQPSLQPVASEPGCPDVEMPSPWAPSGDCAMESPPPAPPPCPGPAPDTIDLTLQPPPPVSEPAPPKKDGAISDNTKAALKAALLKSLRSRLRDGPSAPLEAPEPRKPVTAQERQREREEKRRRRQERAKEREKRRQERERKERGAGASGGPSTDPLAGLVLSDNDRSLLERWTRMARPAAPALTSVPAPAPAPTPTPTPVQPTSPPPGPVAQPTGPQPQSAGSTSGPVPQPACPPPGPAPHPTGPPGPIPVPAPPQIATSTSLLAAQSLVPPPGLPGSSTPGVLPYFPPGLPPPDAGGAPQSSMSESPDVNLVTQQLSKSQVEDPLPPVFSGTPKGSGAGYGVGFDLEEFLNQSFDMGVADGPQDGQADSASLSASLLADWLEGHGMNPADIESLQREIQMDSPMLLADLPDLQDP

[9] = viability rescue of complex I mutant cybrids, primary screen, cell-based, galactose medium, ATP luminescence (AID 1645843;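 active = z-score of at least 1.8 in each of two replicates, scored against plate mean and spread of sample wells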;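 also: positive z means more ATP and so rescue of galactose-driven cybrid death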); settings: complex I mutant cybrid cells, 72 h, stronger effect = higher value
[10] = modifiers of HSF1 nuclear foci, imaging, Selleck Cancer Library (AID 1347162; in the data active = plate-normalised HSF1 focus index below about 0.46); settings: human cells, at 10 µM; SSMD: measured here: HSF1 foci SSMD mean; cell count: measured here: cell number; plate-normalised HSF1 focus index: stronger effect = lower value
[11] = MELAS cybrid survival, CellTiter-Glo 48 h, stronger effect = higher value
[12] = Rieske KO mouse fibroblast survival, CellTiter-Glo 72 h

N[C@@H](Cc1ccc(O)c(O)c1)C(=O)O
outcome [1]: inactive
outcome [2]: inactive
outcome [3]: inactive
outcome [4]: inactive
outcome [5]: inactive
z-score [6, 11]: -0.394 (inactive) and -0.26 (inactive)
z-score [6, 12]: 0.117 and -1.12
remaining NAD [7]: 10 nM (inactive)
luciferase signal [8]: 72 AU (inactive)
z-score [9]: -0.965 (inactive) and -1.59 (inactive)

CCN1CCCC1CNC(=O)c1cc(S(=O)(=O)CC)c(N)cc1OC (stereo not drawn)
outcome [1]: inactive
outcome [2]: inactive
outcome [3]: inactive
outcome [4]: inactive
outcome [5]: inactive
z-score [6, 11]: -0.415 (inactive) and 0.449 (inactive)
z-score [6, 12]: 0.177 and 0.21
remaining NAD [7]: 10 nM (inactive)
z-score [9]: 0.105 (inactive) and 0.58 (inactive) and -0.055 (inactive)

COc1cccc2c1C(=O)c1c(O)c3c(c(O)c1C2=O)C[C@@](O)(C(=O)CO)C[C@@H]3O[C@H]1C[C@H](N)[C@H](O)[C@H](C)O1
AC50 [1]: 1180 nM (active)
AC50 [2]: 2350 nM (active)
AC50 [3]: 1050 nM (active)
IC50 [4]: 7420 nM (active)
SSMD [10]: -18.3
cell count [10]: 7010
plate-normalised HSF1 focus index [10]: 0.0593 (active)
z-score [6, 11]: 0.616 (inactive) and 7.1 (active)
z-score [6, 12]: -1.64 and -0.526
remaining NAD [7]: 10 nM (inactive)
luciferase signal [8]: 32 AU (inactive)
z-score [9]: -0.63 (inactive) and -2.04 (inactive)

Cc1cnc(NC(=O)C2=C(O)c3ccccc3S(=O)(=O)N2C)s1
outcome [1]: inactive
outcome [2]: inactive
outcome [3]: inactive
outcome [4]: inactive
outcome [5]: inactive
z-score [6, 11]: -0.282 (inactive) and 0.497 (inactive) and -0.212 (inactive)
z-score [6, 12]: 0.842 and 0.0996 and -0.732
remaining NAD [7]: 10 nM (inactive)
luciferase signal [8]: 52 AU (inactive)
z-score [9]: 1.35 (inactive) and 0.585 (inactive) and 0.515 (inactive)

CC[N+](CC)(CC)CCOc1cccc(OCC[N+](CC)(CC)CC)c1OCC[N+](CC)(CC)CC
outcome [1]: inactive
outcome [2]: inactive
outcome [3]: inactive
outcome [4]: inactive
outcome [5]: inactive
z-score [6, 11]: -0.318 (inactive) and -0.405 (inactive) and -0.918 (inactive)
z-score [6, 12]: 0.619 and -0.334 and -0.59
remaining NAD [7]: 10 nM (inactive)
luciferase signal [8]: 216 AU (active)
z-score [9]: 0.34 (inactive) and 0.415 (inactive)

CC(C)NCC(O)COc1ccc(CCOCC2CC2)cc1 (stereo not drawn)
outcome [1]: inactive
outcome [2]: inactive
outcome [3]: inactive
outcome [4]: inactive
outcome [5]: inactive
remaining NAD [7]: 10 nM (inactive)

CCCCCN(C)CCC(O)(P(=O)(O)O)P(=O)(O)O
outcome [1]: inactive
outcome [2]: inactive
outcome [3]: inactive
outcome [4]: inactive
outcome [5]: inactive
remaining NAD [7]: 10 nM (inactive)

NC[C@H](O)c1ccc(O)c(O)c1
outcome [1]: inactive
outcome [2]: inactive
outcome [3]: inactive
outcome [4]: inactive
outcome [5]: inactive
z-score [6, 11]: -0.303 (inactive) and 0.0574 (inactive) and -0.946 (inactive)
z-score [6, 12]: -0.266 and 0.00809 and -1.27
remaining NAD [7]: 10 nM (inactive)
luciferase signal [8]: 60 AU (inactive)
z-score [9]: -1.45 (inactive) and -1.61 (inactive) and -1.02 (inactive)
